The source of these data is PubChem BioAssay AID1476 (National Center for Advancing Translational Sciences (NCATS), 2009).

The whole screen tested about 200,000 compounds, of which about 4,500 (2.2%) were called active. Roughly 12% stayed inconclusive and do not appear here. This is one part of a sample in which actives are shown more often than they occur. A number with no mark means an inactive call. The call rests on the fitted dose curve; in most records, active means well fitted inhibition curve with a large enough effect; inconclusive means small, poorly fitted or top-dose-only effect, or effect the other way; inactive means flat fitted curve, though single readings scatter.
Potency means the concentration at half of the fitted maximal effect.

Cruzipain (Trypanosoma cruzi), sequence (P25779 123-467 limits assumed): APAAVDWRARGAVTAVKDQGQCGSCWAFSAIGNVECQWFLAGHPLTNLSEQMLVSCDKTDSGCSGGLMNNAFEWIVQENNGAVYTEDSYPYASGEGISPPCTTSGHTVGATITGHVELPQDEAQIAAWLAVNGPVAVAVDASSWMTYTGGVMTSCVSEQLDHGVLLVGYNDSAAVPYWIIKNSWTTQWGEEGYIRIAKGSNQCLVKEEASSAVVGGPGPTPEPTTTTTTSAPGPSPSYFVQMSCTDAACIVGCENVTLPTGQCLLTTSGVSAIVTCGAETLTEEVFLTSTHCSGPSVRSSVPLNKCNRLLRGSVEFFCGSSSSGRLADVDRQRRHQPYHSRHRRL

For this test, the target named is Cruzipain (Trypanosoma cruzi) (UniProt P25779). In words: qHTS Assay for Promiscuous and Specific Inhibitors of Cruzain (without detergent). Further: nearly all actives have a fitted effect of over 40% in size.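 On max response, negative = inhibition: plate controls were enzyme without inhibitor for no effect and buffer without enzyme for full effect.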 Particulars: purified cruzain, Z-FR-AMC fluorescence, no detergent. In a few lines:
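Purified cruzain at 1.5 nM, pre-incubated 15 min with compound at room temperature in 100 mM sodium acetate pH 5.5, 5 mM DTT, 0.00005% Triton X-100. Reaction started with 2 uM Z-FR-AMC; AMC fluorescence increase over 60 s gives rate.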
On the technique in general: Quantitative high-throughput screening tests each substance at several concentrations.
For the compound `O=C(CN1CCN(Cc2ccc(Cl)cc2)C1=O)NCc1ccc(F)cc1`, the max response, negative = inhibition was -6.99%.
On the same count and under the same terms, the value for `CC(C)NS(=O)(=O)c1ccc(OCC(=O)Nc2ccc3c(c2)OCCO3)cc1` was 5.06%.
Consider `O=C(Cn1nnc(-c2ccccc2)n1)NCc1ccccc1`, for which the max response, negative = inhibition was 3.66%.
Still for that read-out and setting: the value for `CCn1c(C)c(C)c2cc(C(=O)NCCc3cc(OC)ccc3OC)ccc21` was 3.29%.
In the case of `C/C(=N\NC(=O)CNC(=O)C(c1ccccc1)c1ccccc1)c1ccc(C)cc1`, the Potency is 12.6 µM (active).
Take `c1ccc(Nc2nc(N3CCOCC3)c3ccccc3n2)cc1`: the Potency is 12.6 µM (active).
Take `O=c1[nH]c2cc(Br)ccc2n2cccc12`: the max response, negative = inhibition is 11.1%.
On the same count and under the same terms, in the case of `CCCCCn1c(=O)[nH]c2cc(C(=O)NCCN(C)CCCC)ccc2c1=O` it was 2.28%; in that of `O=C(O)c1ccc(Cn2c(SCc3ccc(F)cc3)nc3ccncc32)cc1`, 2.53%.
In the case of `Cc1[nH]c2ccccc2c1/C=N/NC(=O)CNC(=O)c1ccc2c(c1)OCO2`, the max response, negative = inhibition was -1.52%.
Still for that read-out and setting: the value for `O=C(c1ccco1)n1nc(-c2ccc(Cl)cc2)nc1NCc1ccccc1` was 14.9%; that for `COc1cc(NC(=O)Cn2c(=O)n(Cc3ccco3)c(=O)c3oc4ccccc4c32)cc(OC)c1` was -21.5%.
Turning to `O=C(COc1ccc2c(C(F)(F)F)cc(=O)oc2c1)Nc1ccc2c(c1)OCCO2`, the Potency was 7.94 µM (active).
In the case of `COc1cc(/C=N\NC(=O)CNC(=O)c2cccc([N+](=O)[O-])c2)ccc1O`, the max response, negative = inhibition is 6.36%.
As for `CCOc1ccc(NC(=O)c2ncoc2-c2ccco2)cc1`, the max response, negative = inhibition is -16.9%.
Same read-out and setting: in the case of `Cc1ccc(C)c(CNC(=O)c2cc3ccccn3n2)c1` it was -9.01%; in that of `Cc1ccc(-c2csc(-c3c[nH]c4ccccc34)n2)cc1`, 1.08%; in that of `Cc1ccc(-c2noc(-c3nnn(-c4cccc(C(F)(F)F)c4)c3N)n2)cc1`, 1.55%.
For the compound `CN(CC(=O)Nc1ccccc1F)S(=O)(=O)c1ccc2c(c1)c(=O)n(C)c(=O)n2C`, the max response, negative = inhibition is -13.2%.
As to `Cc1ccc(NC(=O)CCCn2c(=O)c3cccn3c3ccccc32)cc1Cl`, the max response, negative = inhibition is 8.76%.
On the same count and under the same terms, in the case of `COc1cc2nc(NCC(C)c3ccccc3)n3nc(-c4ccccc4)nc3c2cc1OC` (stereo unspecified) it was 5.17%.
On to `Cc1cc(C(=O)N/N=C/c2ccc(O)c([N+](=O)[O-])c2)c(C)n1-c1ccc(F)cc1`, for which the Potency was 10 µM (active).
On to `COc1cc(/C=N/NC(=O)Nc2ccccc2)ccc1OCCOc1ccccc1C`, for which the Potency is 25.1 µM (active).
With `O=C(Nn1c(-c2ccccc2)nc2ccccc2c1=O)c1ccc([N+](=O)[O-])cc1`, the max response, negative = inhibition was 8.42%.
For the compound `N#Cc1ccc(-c2ccc(Cl)cc2)nc1Oc1ccc(F)cc1`, the Potency was 25.1 µM (active).
For the compound `Cc1ccc(OCc2nnc(NC(=O)OCC(C)C)s2)cc1`, the Potency was 20 µM (active).
As for `CCOc1cc(/C=C2/N=C(c3ccc(C(C)(C)C)cc3)OC2=O)cc(Cl)c1OS(C)(=O)=O`, the max response, negative = inhibition was 1.67%.
On the same count and under the same terms, the value for `C=CCn1c(C)cc(C(=O)CN2C(=O)c3ccccc3C2=O)c1C` was 4.29%; that for `Cc1ccc(C)c(N2CCN(C(=O)CN3C(=O)COc4ccc(S(=O)(=O)N5CCCCCC5)cc43)CC2)c1` was -9.73%; that for `CCSc1nnc(NC(=O)c2cc(=O)c3cc(C)c(C)cc3o2)s1` was -5.87%.
For the compound `CCCN1CCN(CCCNC(=O)c2cnn(-c3ccc(C)cc3)c2-n2cccc2)CC1`, the max response, negative = inhibition was 7.09%.
For `O=S(=O)(O)c1ccc(O)c2ncccc12.O=S(=O)(O)c1ccc(O)c2ncccc12.[Zn]`, the Potency was 3.16 µM (active).
In the case of `Cc1cc(C)c2nc(NC(=O)c3ccc4c(c3)OCO4)sc2c1`, the Potency was 10 µM (active).
In the case of `COc1ccc(CC(=O)N2CC(=O)Nc3ccc(Br)cc3C2c2ccc(F)cc2)cc1OC` (stereo unspecified), the max response, negative = inhibition was 18.8%.
The same measure, in the same setting: the value for `Cc1ccc(CN(C(=O)c2ccccc2[N+](=O)[O-])c2ccccn2)cc1` was -9.11%; that for `CC(NC(=O)C(=O)NN=C1CCC(C(C)(C)C)CC1)c1ccccc1` (stereo unspecified) was 14.7%.
Take `CCCNC(=O)c1ccc(Cn2c(SCC(N)=O)nc3ccccc3c2=O)cc1`: the max response, negative = inhibition was -1.8%.
Still for that read-out and setting: the value for `Cc1cc(C)c(NC(=O)CSc2nc3nccnc3c(=O)n2CCc2c[nH]c3ccccc23)c(C)c1` was 9.02%; that for `CC(=O)N1c2ccccc2CC1C(=O)N1CCN(c2ccc(F)cc2)CC1` (stereo unspecified) was 13.9%.
On to `CCOC(=O)c1c(C)n(S(=O)(=O)c2ccc(C)cc2C)c2ccc(NS(=O)(=O)c3ccc(C)cc3C)cc12`, for which the Potency was 1.58 µM (active).
For `CC(C)(C)C1CCC(=NNC(=O)c2ccc(Br)o2)CC1` (stereo unspecified), the max response, negative = inhibition is 6.4%.
As to `CN(Cc1ccccc1)c1ccc(-c2nc(-c3ccccc3)no2)cc1[N+](=O)[O-]`, the max response, negative = inhibition is -0.924%.
`Cc1cccc(COc2ccccc2/C=N/Nc2ccc([N+](=O)[O-])cc2)c1`: the Potency was 25.1 µM (active).
`O=C(Nc1sc2c(c1-c1nc3ccccc3[nH]1)CCCC2)C1CC1`: the Potency is 25.1 µM (active).
Take `O=C(CSc1nc2ccccc2[nH]1)N/N=C/C=C\c1ccccc1[N+](=O)[O-]`: the max response, negative = inhibition was 10.4%.
As to `O=C1OC(c2ccc(Cl)cc2)=N/C1=C\c1cccnc1`, the max response, negative = inhibition is -2.62%.
Same read-out and setting: the value for `COc1ccc(C(=O)N2CCC(c3nc4ccccc4o3)CC2)cc1` was 14.3%.
On the same count and under the same terms, the value for `COc1ccc(CCNc2nc3c(-c4cccc(F)c4)nnn3c3ccccc23)cc1OC` was 16.6%; that for `CC(Sc1oc(-c2ccco2)nc1S(=O)(=O)c1ccc(Br)cc1)c1ccccc1` (stereo unspecified) was -8.99%.
Regarding `CC1=C(C(=O)N2CCN(c3cccc(C(F)(F)F)c3)CC2)C2(CCCCC2)OC1=O`, the max response, negative = inhibition was -13.5%.
As to `O=C(NCC12CC3CC(CC(C3)C1)C2)c1cc2nc(-c3ccccc3)cc(C(F)(F)F)n2n1`, the max response, negative = inhibition was -1.29%.
Turning to `CCSc1nnc(NC(=O)Cc2ccccc2OC)s1`, the max response, negative = inhibition is 0.739%.
The same measure, in the same setting: in the case of `Cc1ccc(-c2nnc(Nc3cccc(Br)c3)c3ccccc23)cc1S(=O)(=O)NCC1CCCO1` (stereo unspecified) it was -20.7%; in that of `COc1cccc2cc(-c3nc(Cl)c4c5c(sc4n3)CC(C)CC5)c(=O)oc12` (stereo unspecified), -8.92%.
The same measure, in the same setting: the value for `Cc1cc(C)cc(NC(=O)Cn2nc(N3CCN(c4ccccc4)CC3)ccc2=O)c1` was -3.11%; that for `Cc1ccc(C)c(NC(=O)CSC2=Nc3ccccc3N=C(c3ccc(F)cc3)C2)c1` was 1.61%.
The same measure, in the same setting: the value for `COc1ccccc1C(=O)N1CC2(C)CC1CC(C)(C)C2` (stereo unspecified) was 16.4%.
For `CC(=O)c1ccc(N2CCN(C3C(=O)c4ccccc4N3C(C)=O)CC2)cc1` (stereo unspecified), the max response, negative = inhibition was 6.9%.
On to `CC(C)(C)C1CCC(=NNC(=O)c2cc(-c3ccccc3)n[nH]2)CC1` (stereo unspecified), for which the Potency was 12.6 µM (active).
Regarding `COc1ccccc1-c1noc(CSc2nnc(-c3ccccc3)n2-c2ccc(C)c(C)c2)n1`, the max response, negative = inhibition was -9.67%.
The same measure, in the same setting: in the case of `Cc1cccc(CC(=O)N2CCN=C2SCc2ccc([N+](=O)[O-])cc2)c1` it was -7.03%.
As to `Cc1cc2c(cc1C)N(C(=O)CN1C(=O)c3ccccc3C1=O)C(C)(C)c1ssc(=S)c1-2`, the Potency was 2.51 µM (active).
Regarding `Cc1ccc(NC(=O)Cc2ccc(NC(=O)N3CCCCc4ccccc43)cc2)cc1`, the max response, negative = inhibition was 16.9%.
Still for that read-out and setting: the value for `CCc1cccc(C)c1NS(=O)(=O)c1ccc(-c2cc(C)no2)s1` was -2.03%.
Take `COc1ccc(/C=N/NC(=O)c2ccccc2)cc1OS(=O)(=O)c1ccccc1`: the max response, negative = inhibition is -2.21%.
With `Cc1cccc(C(=O)NCC(=O)OCC(=O)N2CC3(C)CC2CC(C)(C)C3)c1` (stereo unspecified), the Potency was 12.6 µM (active).
Turning to `COc1ccc(CC(=O)Nc2ccc(-c3nc4ccccc4s3)c(C)c2)cc1`, the max response, negative = inhibition is 7.02%.
Still for that read-out and setting: in the case of `Cc1ccc(OCCSc2nc(C)c(Cc3ccccc3)c(=O)[nH]2)cc1` it was -1.11%.
Same read-out and setting: in the case of `Cc1sc2ncnc(Sc3nc4ccccc4s3)c2c1C` it was -16.3%; in that of `Cc1ccc(CNC(=O)CCc2c(C)nc3nc(CNC(=O)OC(C)(C)C)nn3c2C)cc1`, 11.1%.
Take `CCSc1nnc(NC(=O)c2ccc(C)cc2)s1`: the Potency was 0.631 µM (active).
For the compound `COC(=O)c1c(-c2cccs2)csc1NC(=O)CSc1ncnc2sc(C)c(C)c12`, the Potency is 6.31 µM (active).
For `N#Cc1ccc(-c2ccc(F)cc2)nc1Sc1ccccc1`, the max response, negative = inhibition is -27.2%.
Still for that read-out and setting: in the case of `CCOC(=O)C1CCN(c2ncnc3c2c(-c2ccccc2)cn3-c2cccc(C)c2)CC1` it was 9.85%.
Regarding `COc1ccc(/C(C)=N/NC(=O)CCC(=O)Nc2ccc(Cl)cc2Cl)c(OC)c1`, the max response, negative = inhibition was 9.51%.
On to `Cc1nn(CC(=O)Nc2nc3ccccc3s2)c(C)c1[N+](=O)[O-]`, for which the max response, negative = inhibition was -6.47%.
On the same count and under the same terms, in the case of `CCCN(CCC)C(=O)C1CCCN(c2ncnc3c2nc2n3CCCCC2)C1` (stereo unspecified) it was 9.35%.
For `Cc1ccc(S(=O)(=O)n2cnc3ccccc32)c(C)c1`, the max response, negative = inhibition is 3.08%.
Regarding `CCn1c(C)nc2cc(C(=O)NNS(=O)(=O)c3ccc(C)cc3C)ccc21`, the max response, negative = inhibition was 9.43%.
The same measure, in the same setting: in the case of `COCCn1c(C)cc(C2=NNC(=Nc3ccc(F)cc3)SC2)c1C` it was -3.73%; in that of `CCCCCC(=O)Nc1ccc(C(=O)N/N=C/c2ccc([N+](=O)[O-])cc2)cc1`, -23.1%.
Still for that read-out and setting: in the case of `Cc1c(Cl)cccc1-c1ccc(CNCCCSc2nnnn2C)o1` it was -7.09%.
In the case of `O=C(O)COc1c(Cl)cc(Cl)c2cccnc12`, the max response, negative = inhibition is -2.23%.
On the same count and under the same terms, in the case of `COc1cc(/C=N/NC(=O)c2ccccc2)ccc1OS(=O)(=O)c1ccccc1` it was -10.2%; in that of `O=C(CCS(=O)(=O)c1cc(Br)cc2c1N(C(=O)C1CC1)CC2)Nc1ccc(Br)cc1F`, -5.03%; in that of `Cc1cc([N+](=O)[O-])ccc1NCc1cccc([N+](=O)[O-])c1`, 2.12%.
